TDP1 cell CPT: qHTS for Inhibitors of human tyrosyl-DNA phosphodiesterase 1 (TDP1): qHTS in cells in presence of CPT | chicken DT40 Tdp1-/-;hTDP1 cells + 20 nM CPT, ATP luminescence, 48 h | Potency, µM (titrated, usually from 46.2 µM), without a hit: at the top dose activity change, negative = growth inhibition, most hits filed as inhibitors | 12% of 420,000 active | AID 686979, 2013; note: potency is the fitted concentration of half-maximal effect; nearly all actives have a fitted effect of over 55% in size
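Cell growth measured by CellTiter-Glo luminescence after a minimum 48 h, 37 C compound exposure with 20 nM CPT in Tdp1-knockout DT40 cells stably expressing hTDP1, seeded 400/well; qHTS titration format.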
12-LOX inh: Primary qHTS assay for inhibitors of human arachidonate 12S-lipoxygenase (ALOX12): Round 2; Polyunsaturated fatty acid lipoxygenase ALOX12 (Homo sapiens), P18054; 1.1% of 580,000 active; purified 12hLO, xylenol orange hydroperoxide absorbance; Potency, µM (series often up to 108 µM), for the others: at the top dose activity change, negative = inhibition, hits mostly inhibitors; AID 1671190, 2021; note: potency is the fitted concentration of half-maximal effect
Target sequence (P18054 whole entry, looked up): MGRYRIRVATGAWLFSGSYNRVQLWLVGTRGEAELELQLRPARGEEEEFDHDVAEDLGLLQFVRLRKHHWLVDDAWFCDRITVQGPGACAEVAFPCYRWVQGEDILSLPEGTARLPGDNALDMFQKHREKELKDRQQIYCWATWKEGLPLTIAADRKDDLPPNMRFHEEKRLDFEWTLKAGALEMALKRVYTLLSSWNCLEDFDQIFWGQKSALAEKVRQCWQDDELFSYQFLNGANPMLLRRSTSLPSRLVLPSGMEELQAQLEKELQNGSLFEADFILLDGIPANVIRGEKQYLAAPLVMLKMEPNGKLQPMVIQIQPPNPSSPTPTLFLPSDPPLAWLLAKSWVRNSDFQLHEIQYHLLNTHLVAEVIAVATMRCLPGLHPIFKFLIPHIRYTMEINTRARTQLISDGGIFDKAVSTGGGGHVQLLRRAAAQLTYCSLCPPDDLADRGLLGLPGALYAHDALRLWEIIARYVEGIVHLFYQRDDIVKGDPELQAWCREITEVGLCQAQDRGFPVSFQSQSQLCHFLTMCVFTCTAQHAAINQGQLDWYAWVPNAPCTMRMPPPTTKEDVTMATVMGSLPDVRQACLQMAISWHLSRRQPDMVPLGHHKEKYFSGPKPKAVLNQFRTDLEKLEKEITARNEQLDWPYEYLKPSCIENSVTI
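Purified human 12hLO (150 nM final) in 25 mM Hepes, 0.01% Triton X-100, pH 7.0 was preincubated 15 min at room temperature with compound. Then 40 uM arachidonic acid was added, 30 min. Hydroperoxide was read by Fe-XO absorbance ratio 573/405 nm.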
TDP1 cell noCPT: qHTS for Inhibitors of human tyrosyl-DNA phosphodiesterase 1 (TDP1): qHTS in cells in absence of CPT | DT40 Tdp1-/- hTDP1 cells, no CPT, ATP luminescence, 48 h | Potency, µM (highest dose often 46.2 µM), inactives show top-dose activity change, negative = growth inhibition, most hits filed as inhibitors | 15% of 420,000 active; note: potency is the fitted concentration of half-maximal effect; nearly all actives have a fitted effect of over 55% in size
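No-CPT arm: Tdp1-/-;hTDP1 DT40 cells (400/well) plus compounds, incubated ≥48 hr at 37 °C. Readout CellTiter-Glo luminescence.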
HT1080 IDH1KD tx: qHTS for induction of synthetic lethality in tumor cells producing 2HG: qHTS for the HT-1080-IDH1KD cell line | 2% of 360,000 active | Potency, µM (top dose mostly 46.1 µM), inactives show at the highest dose activity, negative = toxicity, actives largely listed as cytotoxic | HT-1080 IDH1 knockdown viability, ATP luminescence, 48 h | AID 686971, 2013;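 note: potency is the fitted concentration of half-maximal effect; 0% = DMSO wells and -100% = cell-free medium wells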
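Using the IDH1-knockdown HT-1080 line run in the same batch and compound series as the NT line, viability after 48 h at 37 °C was determined by CellTiter-Glo luminescence and expressed as % activity.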
IL1B secr inh: qHTS for Inhibitors of Inflammasome Signaling: IL-1-beta AlphaLISA Primary Screen. THP-1 LPS/ATP IL-1B secretion, AlphaLISA, 16 h; hits give low values. activity change, % at 57.5 µM. 4.7% of 360,000 active. AID 743279, 2014; in the data active = activity change below about -50%; inconclusive = mostly about -30% to -49%
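Secreted IL-1B measured by AlphaLISA bead assay after 16 h compound exposure of THP-1 cells; compounds (final up to 57.5 uM) added 1 h before LPS (250 ng/mL) and ATP (1.25 mM) stimulation; lower signal means less secretion.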
HT1080NT lethal: qHTS for induction of synthetic lethality in tumor cells producing 2HG: qHTS for the HT-1080-NT fibrosarcoma cell line. 1.6% of 360,000 active. Potency, µM (series often up to 46.1 µM), without a hit: top-dose activity, negative = less viability, hits mostly cytotoxic. HT-1080-NT fibrosarcoma viability, CellTiter-Glo ATP luminescence, 48 h. AID 686970, 2013;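 note: NT is the 2HG producing partner of a matched IDH1 knockdown line; potency is the fitted concentration of half-maximal effect; 0% = DMSO-treated cells and -100% = media-only wells without cells; nearly all actives have a fitted effect of over 55% in size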
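A 48-hour cytotoxicity screen used HT-1080-NT cells plated 2 hours before compound delivery. ATP-based CellTiter-Glo luminescence measured viability, normalized to DMSO and no-cell controls.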
An asterisk follows results filed as active; ? = inconclusive; / = not tested or not shown. This is one part of a sample in which hits are shown more often than they occur. Unless noted, calls come from the whole dose curve; as a rule, active = well fitted curve in the direction sought with a large enough effect; inconclusive = small, poorly fitted or top-dose-only effect, or another doubt; inactive = no such curve, though single readings can be large; an effect the other way counts as inactive or inconclusive. Unless noted, % is set by controls: 0 for no effect and ±100 for the full control effect.

SMILES | TDP1 cell CPT | 12-LOX inh | TDP1 cell noCPT | HT1080 IDH1KD tx | IL1B secr inh | HT1080NT lethal
CCOC(=O)c1[nH]c(C)c(C(=O)Nc2cccc(Cl)c2C)c1C | 10.3µM* | -2.7% | 16.4µM* | 7.94µM* | 22.0 | 11.2µM*
Cc1ccc(NC(=O)c2c(C)oc3ccc(O)c(CN4CCCCC4)c23)cc1 | ? | -70.7% | ? | / | / | /
COc1ccccc1Cc1c(-c2cccc(Cl)c2)nc2ccc(Cl)cn12 | 23.1µM* | ? | 18.4µM* | ? | 2.0 | ?
C=CCNc1nc2c(c(=O)n(C)c(=O)n2C)n1Cc1ccc(F)cc1 | 2.31µM* | 14.7% | 6.51µM* | -14.6% | 53.0 | -16.1%
COc1ccc(/C=C/C(=O)Nc2nc3n(n2)C(c2ccccc2)C=C(c2ccc(Cl)cc2)N3)cc1 (stereo unspecified) | ? | -5.7% | ? | / | / | /
CCCN1CNc2c(c(=O)[nH]c(=S)n2CCc2cc(Cl)cc(Cl)c2)C1 | 5.62µM* | / | 3.98µM* | ? | / | ?
Cc1ccc(CNC(=O)C(=O)Nc2c3c(nn2-c2ccc(F)cc2)CSC3)cc1 | ? | -1.4% | 5.17µM* | / | / | /
O=C(Nc1nc(-c2cc3ccccc3oc2=O)cs1)c1ccccc1 | / | 10.9% | / | / | / | /
Cc1nnc([C@@H]2CC(F)(F)CN2C(=O)c2ccco2)o1 | / | 22.1% | / | / | / | /
CON(C)C(=O)CC(CNC(=O)OC(C)(C)C)c1ccc(Cl)cc1 (stereo unspecified) | ? | -4.1% | 14.6µM* | -2.6% | 3.6 | 1.2%
O=[N+]([O-])c1ccc(CSC2=NCCN2)cc1 | 20.6µM* | 0.0% | 20.6µM* | 1.2% | ? | -1.1%
Cc1ccc(C2Cn3nnc(C(=O)N4CCN(C(=O)c5ccoc5)CC4)c3CO2)cc1 (stereo unspecified) | / | 31.3% | / | / | / | /
CC(=O)N1C(=O)C2(C(C#N)=C(N)Oc3n[nH]c(-c4ccccn4)c32)c2ccccc21 (stereo unspecified) | ? | ? | 18.4µM* | 16.2% | 5.4 | -7.1%
COC(=O)c1cc(Nc2cc(C)nc3ncnn23)cc(C(=O)OC)c1 | -7.7% | -67.9% | -5.2% | 2.6% | 13.5 | 3.7%
COC(=O)c1c(C)oc2ccc(OC(=O)C(C)(C)C)cc12 | / | -4.9% | / | / | / | /
OC(CN1C2=NCCCN2c2ccccc21)c1ccc(Cl)cc1 (stereo unspecified) | ? | -8.1% | 18.4µM* | ? | -8.3 | ?
Cc1c(Cc2ccccc2)c(=O)oc2c(O)c(O)ccc12 | -18.5% | 3.98µM* | ? | -20.7% | 174.3 | -0.9%
CCOc1cc(S(=O)(=O)N2CCN(CCO)CC2)ccc1Br | / | -47.1% | / | / | / | /
CC1CN(c2ccc([N+](=O)[O-])cc2C#N)CC(C)O1 (stereo unspecified) | 4.5% | -8.7% | -6.6% | 11.0% | 0.7 | 9.8%
N/C(=N\OC(=O)/C=C/c1ccccc1Cl)c1ccncc1 | -3.4% | 10.5% | 0.5% | -6.5% | -56.3* | 0.7%
COc1cc(/C=N\Nc2nncn2N)ccc1OC(C)=O | -6.6% | -7.7% | ? | ? | 3.1 | ?
COc1ccccc1CN(C)C(=O)C(NC(=O)Cc1cccc2ccccc12)C(C)C (stereo unspecified) | ? | -18.1% | 23.1µM* | -29.5% | -61.6* | -30.1%
Cc1ccccc1NC(=O)COc1ccc2oc3c(c2c1)CCCC3 | 16.4µM* | -20.4% | 18.4µM* | / | / | /
Nc1nonc1-n1nnc(C(=O)N/N=C/c2cccnc2)c1CSC1=NCCS1 | -4.4% | -8.7% | ? | ? | / | ?
O=[N+]([O-])c1ccc(S(=O)(=O)Nc2ccc(-c3csc(-c4ccccc4)n3)cc2)cc1 | / | 6.8% | / | / | / | /
SMILES | TDP1 cell CPT | 12-LOX inh | TDP1 cell noCPT | HT1080 IDH1KD tx | IL1B secr inh | HT1080NT lethal
COC(=O)c1ccc(CN(c2ccc(OC)cc2)S(=O)(=O)c2ccccc2)cc1 | ? | 6.8% | 13µM* | -10.5% | -9.7 | -15.7%
CCOc1ccc(/C=C/c2[nH]c(=O)[nH]c(=O)c2[N+](=O)[O-])cc1 | -8.7% | 199.7% | -1.1% | 9.6% | 16.2 | 21.3%
Cc1nc(C)c(-c2ccc(SCC(=O)Nc3cccc(C)c3C)nn2)s1 | 16.4µM* | 0.0% | 20.6µM* | / | / | /
O=C1CC(/C=C/c2ccccn2)=Nc2ccccc2N1 | ? | -4.7% | 14.6µM* | 2.0% | -75.0* | -1.2%
Cc1c(Cc2ccccc2)c(=O)oc2c(C)c(OCC(=O)Nc3ccc(C#N)cc3)ccc12 | 1.8% | -16.7% | ? | 15.8% | -5.8 | 10.6%
CCCCN(CC)Cc1c(C)[nH]c2ccccc2c1=O | 2.3% | 21.1% | 3.4% | 15.5% | -1.7 | 15.1%
COc1ccc(NS(=O)(=O)c2cccc(C(=O)N/N=C/c3cn(-c4ccccc4)nc3-c3ccccc3)c2)cc1 | 16.4µM* | 1.5% | ? | ? | ? | ?
CC(NCc1ccccc1)C(=O)C12CC3CC(CC(C3)C1)C2 (stereo unspecified) | / | -19.2% | / | / | / | /
COc1ccccc1Nc1nc(N2CCOCC2)nc(N2CCOCC2)n1 | ? | -15.5% | ? | 0.2% | -9.1 | -1.7%
O=C(O)c1cccc(NS(=O)(=O)c2ccc3c(c2)C(=O)c2ccccc2C3=O)c1 | -8.9% | -21.6% | -10.1% | 5.7% | 0.0 | 0.8%
CCc1ccc(-c2c(C)sc(N)c2C#N)cc1 | / | 28.2µM* | / | / | / | /
Cc1oc(-c2cccs2)nc1CC(=O)NCc1ccc(F)cc1 | / | -29.2% | / | / | / | /
CC(=O)N1CCc2cc(S(=O)(=O)CCC(=O)N3CCN(c4ccccc4F)CC3)ccc21 | ? | -3.9% | 1.1% | -4.3% | 15.8 | -0.5%
Cc1c(CC(=O)NCc2ccccc2)c(=O)oc2c(C)c(O)ccc12 | 13µM* | -16.4% | 13µM* | / | / | /
COCOCCn1cc(CN2CCS(=O)(=O)N(Cc3ccc(-c4cccc(N(C)C)c4)cc3)C(C(C)C)C2=O)nn1 (stereo unspecified) | 14.6µM* | ? | 20.6µM* | -21.1% | -10.2 | -24.9%
